Screening results (PubChem)
Rows were chosen to be rich in hits. Some 1.3% of all compounds tested hit in one or more screens of this group.
gsp antag: gsp mutant antagonism; gsp-mutant cells, cAMP HTRF, 30 min; Potency, µM (doses to about 76.9 µM), for the others: at the highest dose activity change, negative = inhibition, usual class: inhibitors; 0.4% of 340,000 active; AID 624288; calls by dose curve; cell line not stated here;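 note: intracellular cAMP measured with PDE inhibitor Ro 20-1724 present during compound exposure; potency is the fitted concentration of half-maximal effect; % is set by controls: 0 for no effect and ±100 for the full control effect; nearly all actives have a fitted effect of over 65% in size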
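Measurement of cellular cAMP by homogeneous time-resolved fluorescence following a 30 min compound exposure at 37C. The PDE inhibitor […] was present throughout; the assay buffer was DPBS with 0.05% BSA and 0.005% Tween 20.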
RXFP1 antag: RXFP1 (human) relaxin receptor antagonism; Q9HBX9; HEK293-RXFP1, relaxin-stimulated cAMP HTRF, 30 min; stronger effect = lower value; AID 1259400; 0.59% of 350,000 active; activity change, negative = inhibition, % at 57.5 µM;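 active = activity change of -60% or lower, but not beyond a set lower limit; inconclusive = change between -60% and -40%, or beyond the set limit; inactive = change above -40%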; note: % is set by controls: 0 for no effect and ±100 for the full control effect
pAkt inh: inhibitors of Akt phosphorylation. AID 651550. 0.32% of 360,000 active. Neuro2A IGF-stimulated pAkt S473 HTRF, 20 min; stronger effect = lower value. activity change, % for hits at 50 µM; in the data active = activity change below about -80%; inconclusive = mostly about -51% to -80%; note: % is set by controls: 0 for no effect and ±100 for the full control effect
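Neuro2A cells (4,500/well, DMEM with 0.5% FBS) were treated with compound at a single 50 µM final concentration, stimulated with 6 nM IGF for 20 min at 37 °C, and lysed. Phospho-Akt Ser473 was read by HTRF as 665/615 ratio ×10^4.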
TSHR antagonist: human thyrotropin receptor antagonism. P16473. 0.2% of 330,000 active. activity change, negative = inhibition, % at 11.5 µM. TSHR-expressing cells, TSH-stimulated cAMP HTRF, 2 h; stronger effect = lower value. AID 504810;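 active = activity change below a set negative limit, meaning inhibition stronger than a set level, cut at about -70% in these data; inconclusive = activity change between two set negative limits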; note: % is set by controls: 0 for no effect and ±100 for the full control effect
Target sequence (P16473 whole entry, looked up): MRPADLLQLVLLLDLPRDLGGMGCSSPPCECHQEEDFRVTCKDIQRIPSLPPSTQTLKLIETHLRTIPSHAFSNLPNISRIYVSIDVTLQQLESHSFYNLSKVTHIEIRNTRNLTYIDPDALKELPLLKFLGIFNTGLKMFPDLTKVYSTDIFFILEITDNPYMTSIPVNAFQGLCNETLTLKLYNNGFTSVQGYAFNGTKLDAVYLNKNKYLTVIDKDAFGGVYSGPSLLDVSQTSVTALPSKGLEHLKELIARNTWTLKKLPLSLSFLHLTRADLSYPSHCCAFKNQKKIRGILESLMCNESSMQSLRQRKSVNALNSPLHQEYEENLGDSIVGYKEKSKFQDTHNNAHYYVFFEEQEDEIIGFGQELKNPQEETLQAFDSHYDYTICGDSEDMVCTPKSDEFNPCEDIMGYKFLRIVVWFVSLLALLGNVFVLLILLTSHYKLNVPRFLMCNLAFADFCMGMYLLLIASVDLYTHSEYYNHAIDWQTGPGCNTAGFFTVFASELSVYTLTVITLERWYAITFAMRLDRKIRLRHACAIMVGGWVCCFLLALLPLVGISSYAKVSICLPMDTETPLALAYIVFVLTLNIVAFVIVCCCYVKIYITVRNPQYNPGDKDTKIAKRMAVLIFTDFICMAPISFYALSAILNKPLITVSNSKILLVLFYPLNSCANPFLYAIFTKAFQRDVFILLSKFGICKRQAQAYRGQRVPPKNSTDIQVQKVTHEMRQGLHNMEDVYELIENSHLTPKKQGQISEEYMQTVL
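TSHR-expressing cells, 200/well, pre-treated with compound, then stimulated with EC80 TSH (4nM final) for 2 hours at 37 deg C. cAMP measured by competitive HTRF: anti-cAMP cryptate antibody in lysis buffer plus cAMP-d2, read after 30 minutes at room temperature.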
gsp ag: gsp mutant agonism. gsp mutant cells, cAMP HTRF, 30 min. AID 624287. 0.13% of 340,000 active. Potency, µM (top dose mostly 76.9 µM), inactives show at the top dose activation (cAMP increase), hits mostly activators; active = well fitted activation curve with a large enough effect; inconclusive = small, poorly fitted or top-dose-only effect, or another doubt; inactive = no such curve, though single readings can be large or run the other way; cell line not stated here;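 note: phosphodiesterase inhibitor Ro 20-1724 added with compounds to block cAMP breakdown; potency is the fitted concentration of half-maximal effect; nearly all actives have a fitted effect of over 60% in size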
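Cells in DMEM/10% FBS with G418 were pretreated with compounds in DMSO plus […] (300 uM stock) for 30 min at 37C. cAMP was measured by HTRF (cAMP-d2 plus anti-cAMP antibody-K) after 30 min at room temperature.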
RXFP1 ag: activates the human relaxin receptor RXFP1 | Q9HBX9 | HEK293T-RXFP1 cAMP TR-FRET, 30 min; response scale: percent of porcine relaxin response, buffer zero | Potency, µM (titrated, usually from 57.5 µM), without a hit: at the top dose activation, hits mostly activators | 0.3% of 370,000 active; active = well fitted activation curve with a large enough effect; inconclusive = small, poorly fitted or top-dose-only effect; note: potency is the fitted concentration of half-maximal effect; % is set by controls: 0 for no effect and ±100 for the full control effect; nearly all actives have a fitted effect of over 60% in size
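HEK293 cells stably expressing RXFP1, treated 30 min at 37C with compounds plus PDE4 inhibitor Ro 20174; cAMP measured by HTRF TR-FRET. Normalized to buffer and 29 nM porcine relaxin; EC50 by Hill fit.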
* = called active by the depositor; [ ] = dose if it differs, or a comment.

`O=C1c2ccccc2NC(c2cnc3ccccc3n2)N1O` (stereo unspecified) gave gsp antag -11%, RXFP1 antag -7, pAkt inh inconclusive, TSHR antagonist -7, gsp ag 22µM* and RXFP1 ag 15%.
CC(=O)Nc1nc(-c2ccc3c(c2)OCO3)cs1 was read as gsp antag -7%, RXFP1 antag -3, pAkt inh inactive, TSHR antagonist -3, gsp ag 17% and RXFP1 ag 0%.
CC(C)(C)c1cccc(Cn2nnc3ccccc32)c1O was read as gsp antag -2%, pAkt inh inactive, TSHR antagonist -77* and RXFP1 ag 0%.
Cc1cc(C)c(S(=O)(=O)N2CCN(C(=O)c3c(C)nn(-c4ccccc4)c3Cl)CC2)c(C)c1 was read as gsp antag 25µM*, RXFP1 antag -15, pAkt inh inactive and gsp ag -5%.
CCSC1=C(C#N)C(c2ccc(Cl)cc2)C2=C(CCCC2=O)N1 (stereo unspecified) was read as gsp antag 45µM*, RXFP1 antag -3, pAkt inh inactive, TSHR antagonist -7, gsp ag 9% and RXFP1 ag 0%.
`CCOc1ccc(-c2nc(CSCC(=O)N3CCN(c4cccc(OC)c4)CC3)c(C)o2)cc1` gave gsp antag 40µM*, RXFP1 antag -7, pAkt inh inactive, TSHR antagonist -33, gsp ag inconclusive and RXFP1 ag 1%.
Screening Cc1ccc(NC(=O)Cn2nnc(C(=O)NCCc3ccccc3)c2N)c(C)c1 returned gsp antag 6%, RXFP1 antag 21, pAkt inh inactive, TSHR antagonist -107*, gsp ag 5% and RXFP1 ag -1%.
Screening Cc1ccccc1OCCC(=O)OCC(=O)NC1CC1 returned gsp antag 3%, RXFP1 antag -1, pAkt inh inactive, TSHR antagonist 2, gsp ag -1%[15.4 µM] and RXFP1 ag 1%.
For Cc1nc(Cc2nnc(SC(C)C(=O)N3c4ccccc4NC(=O)C3(C)C)o2)cs1 (stereo unspecified) the results were gsp antag 9%, RXFP1 antag 5, pAkt inh inactive, TSHR antagonist 1, gsp ag 0% and RXFP1 ag -1%.
Screening COc1ccc(N(Cc2cccs2)C(=O)c2ccc(C(C)(C)C)cc2)cc1 returned RXFP1 antag -73* and RXFP1 ag -1%.
For O=C(CCn1c(=S)[nH]c2ccccc2c1=O)NCCc1ccccc1 the results were gsp antag -5%, RXFP1 antag -32, pAkt inh inactive, TSHR antagonist -14, gsp ag 7%[15.4 µM] and RXFP1 ag 12%.
`CC(C)(C)c1csc(Sc2ccc([N+](=O)[O-])cn2)n1` gave gsp antag 4%, RXFP1 antag -21, pAkt inh inactive, TSHR antagonist 1, gsp ag 6%[15.4 µM] and RXFP1 ag 0%.
`O=C1/C(=C/c2ccccc2)SC(=S)N1CC(=O)N1CCCCC1c1cccnc1` (stereo unspecified) gave gsp antag 40µM*, RXFP1 antag 7, pAkt inh inactive, TSHR antagonist -13, gsp ag 30% and RXFP1 ag -4%.
Screening CC(C)NC(=O)Cn1cc(C(=O)C2CC2)c2ccccc21 returned gsp antag 41%, RXFP1 antag -6, pAkt inh inactive, TSHR antagonist -2, gsp ag -4% and RXFP1 ag 5%.
For CN=c1scc(-c2cccs2)n1/N=C/c1ccc(O)c(O)c1O the results were gsp antag -21%, RXFP1 antag -63*, pAkt inh inactive, TSHR antagonist -23, gsp ag -11% and RXFP1 ag 0%.
For CC(C)(C)c1nnc(NS(=O)(=O)c2ccccc2)s1 the results were RXFP1 antag -4.
For O=C(c1ccc(S(=O)(=O)N2CCCCC2)cc1)N1CCCc2ccccc21 the results were gsp antag -3%, RXFP1 antag -7, pAkt inh -108%*, TSHR antagonist -3, gsp ag -14% and RXFP1 ag 0%.
Screening Cc1cc(C)cc(OCC(=O)OCC(=O)NC2CCCCCC2)c1 returned gsp antag 5%, RXFP1 antag 7, pAkt inh inactive, TSHR antagonist -5, gsp ag -1% and RXFP1 ag 1%.
For Cc1nonc1NC(=O)c1ccc(Cl)c(S(=O)(=O)N2CCCCC2)c1 the results were gsp antag -27%, RXFP1 antag 5, pAkt inh -98%*, TSHR antagonist -12, gsp ag 7% and RXFP1 ag 0%.
O=C(CSc1ccc(-c2cccc([N+](=O)[O-])c2)nn1)N1CCCCC1 was read as gsp antag -17%, RXFP1 antag 16, pAkt inh inactive, TSHR antagonist -7, gsp ag 28% and RXFP1 ag 4%.
O[C@@H]1COC(Nc2ccc(N=Nc3ccccc3)cc2)C[C@@H]1O (stereo partly specified) was read as gsp antag 5%, RXFP1 antag 3, pAkt inh inactive, TSHR antagonist -4, gsp ag -4%[15.4 µM] and RXFP1 ag 1%.
`CC(=O)OC[C@H]1O[C@@H](OC(C)=O)[C@H](OC(C)=O)[C@@H]1OC(C)=O` gave RXFP1 antag 13.
Screening CC1(C)CC(=O)C2=C(C1)c1c(ccc3ccccc13)NC2c1ccc(C(=O)O)cc1 (stereo unspecified) returned gsp antag -24%, RXFP1 antag 2, pAkt inh inactive, TSHR antagonist -2, gsp ag -1% and RXFP1 ag 0%.
Screening CCOC(=O)C1(Cc2cccc(OC)c2)CCN(Cc2cccc(OC)c2OC)CC1 returned gsp antag 0%, RXFP1 antag -12, pAkt inh inactive, TSHR antagonist 21, gsp ag -9%[15.4 µM] and RXFP1 ag 4%.
For COc1ccc(-c2noc(CCC(=O)N3CCN(c4cccc(OC)c4)CC3)n2)cc1 the results were gsp antag 45µM*, pAkt inh inactive and TSHR antagonist -15.
Screening NC(=S)n1[nH]c(-c2ccc([N+](=O)[O-])cc2)c(N=Nc2cccc(Cl)c2)c1=O returned gsp antag 25µM*, RXFP1 antag -7, pAkt inh inactive, TSHR antagonist inconclusive, gsp ag -10% and RXFP1 ag -2%.
For COc1ccc(NC(=O)Cn2c(=O)n(-c3ccccc3)c(=O)c3ccc(C(=O)NCc4ccc5c(c4)OCO5)cc32)cc1 the results were RXFP1 antag -19 and RXFP1 ag 17%.
For COc1ccc(CNC(=O)c2ccc3c(c2)CCN3S(=O)(=O)c2ccc(C)cc2)cc1 the results were RXFP1 antag 1 and RXFP1 ag 1%.
CC(=O)Nc1cccc(-c2csc(Nc3ccc(C)cn3)n2)c1 was read as gsp antag -29%, RXFP1 antag -60*, pAkt inh inactive, TSHR antagonist 14, gsp ag 5% and RXFP1 ag -1%.
